# High-throughput results: PubChem, National Center for Advancing Translational Sciences (NCATS)
# AmpC detergent: blocks E. coli AmpC beta-lactamase in detergent assay; AmpC hydrolysis of nitrocefin, absorbance 480 nm, 0.01% Triton; hit rate 0.041% among 370,000; Potency, µM (series often up to 114 µM), actives largely listed as inhibitors; P00811; also: nearly all actives have a fitted effect of over 25% in size
# Target sequence (P00811 whole entry, looked up): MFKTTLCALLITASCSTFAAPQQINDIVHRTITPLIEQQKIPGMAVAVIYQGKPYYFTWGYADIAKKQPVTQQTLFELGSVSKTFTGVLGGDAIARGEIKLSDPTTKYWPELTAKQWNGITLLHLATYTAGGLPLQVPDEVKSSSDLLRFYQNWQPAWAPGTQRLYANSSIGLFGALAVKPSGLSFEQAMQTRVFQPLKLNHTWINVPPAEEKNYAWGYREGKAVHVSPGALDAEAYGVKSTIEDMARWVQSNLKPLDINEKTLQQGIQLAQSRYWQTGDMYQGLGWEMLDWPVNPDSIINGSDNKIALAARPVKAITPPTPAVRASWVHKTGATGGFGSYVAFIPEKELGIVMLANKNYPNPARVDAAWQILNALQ
#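 AmpC (5.3 nM in the dispensed reagent) in 20 mM phosphate pH 7.0 with 0.01% (detergent screen) or 0.0001% Triton X-100 was preincubated with compounds for 15 min at room temperature. Nitrocefin was then added from an 800 uM solution, and hydrolysis was followed at 480 nm.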
# FMDV antiviral: blocks foot and mouth disease virus | FMDV antiviral cell-based qHTS | Potency, µM (doses to about 57.9 µM), actives largely listed as inhibitors | hit rate 1.2% among 410,000 | AID 1159524; calls by dose curve; tested in HEK293T cells; also: read-out not given here; nearly all actives have a fitted effect of over 45% in size
# AmpC inh no detg: inhibitors of E. coli AmpC beta-lactamase without detergent; P00811; AmpC nitrocefin hydrolysis, absorbance 480 nm, 0.0001% Triton; Potency, µM (doses to about 57.1 µM), hits mostly inhibitors; hit rate 0.52% among 330,000; also: nearly all actives have a fitted effect of over 20% in size
#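 AmpC (5.3 nM in the dispensed reagent) in 20 mM phosphate pH 7.0 with 0.01% (detergent screen) or 0.0001% Triton X-100 was preincubated with compounds for 15 min at room temperature. Nitrocefin was then added from an 800 uM solution, and hydrolysis was followed at 480 nm.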
# Sm TGR block: inhibitors of Schistosoma mansoni thioredoxin glutathione reductase. purified TGR, DTNB reduction, TNB absorbance 405 nm. Potency, µM (series often up to 114 µM), usual class: inhibitors. hit rate 3% among 360,000; also: nearly all actives have a fitted effect of over 60% in size
#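 TGR 20 nM + NADPH 100 uM (dispensed conc.), cpd preinc 15 min RT; start with NADPH (500 uM addition) then DTNB (15 mM addition). Kinetic TNB absorbance, 405 nm filter. Four-parameter Hill fit across titration.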
# AMA1 RON2 block: disrupts binding of P. falciparum AMA1 to RON2. AlphaScreen AMA1-biotinylated RON2 peptide binding. hit rate 0.2% among 360,000. Potency, µM (series often up to 58.2 µM), usual class: inhibitors; also: nearly all actives have a fitted effect of over 45% in size
#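 AMA1 (3D7) with his tag at 25 nM final met compounds first, then biotinylated RON2 peptide at 25 nM; detection used donor plus acceptor beads, 10 µg/mL apiece, read by AlphaScreen after 30 min at room temperature.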
# Hits are given with their value; - = inactive; ? = inconclusive; . = no result shown; [ ] = another dose, or the depositor's remark. Rows were chosen to be rich in hits. Some 4.1% of all compounds tested hit in one or more screens of this group. Unless noted, calls follow the shape of the dose curve; as a rule, active = well fitted curve in the direction sought with a large enough effect; inconclusive = small, poorly fitted or top-dose-only effect, or another doubt; inactive = no such curve, though single readings can be large; an effect the other way counts as inactive or inconclusive.
SMILES,AmpC detergent,FMDV antiviral,AmpC inh no detg,Sm TGR block,AMA1 RON2 block
Cn1c(SCC2CCCO2)nnc1C1CCN(Cc2ccc(-c3cccc(Cl)c3)o2)CC1 (stereo not drawn),.,-,.,.,.
CCOC(=O)CSC1=NC(=O)/C(=C/c2ccc(OC)cc2)S1,-,25.1µM,-,6.31µM,-
Cc1ccc(CCNC(=O)c2cc3ccccn3n2)cc1,-,-,.,-,.
CCOC(=O)c1cnc(-n2nc(C)cc2C)nc1NC,-,-,-,-,-
NC(=O)CCCn1c(C(=O)c2cc(Cl)c(N)c(Cl)c2)c2ccc(C(F)(F)F)cc2[n+]1[O-],?,-,-,?,-
CCOc1cc(/C=N/NC(=O)c2ccc(O)cc2)ccc1Oc1nc(Cl)ncc1F,-,-,-,-,-
COc1ccccc1C1CN(CCNC(=O)c2cnsn2)Cc2ccccc2O1 (stereo not drawn),.,-,.,.,.
Cc1ccc2c(=O)c(C(=O)c3ccc(F)cc3)cn(CC(=O)Nc3ccc4c(c3)OCCO4)c2n1,-,-,.,-,.
O=C(OCc1nc2ccc(Cl)cc2n1CCO)c1ccccc1,-,?,-,18µM,-[11.6 µM]
O=C(c1ccoc1)N1CCN(c2cc(-c3ccccc3)nc3cc(-c4ccccc4)nn23)CC1,.,35µM,.,.,-
O=c1c(Cl)c(Cl)cnn1-c1ccccc1,-,?,-,39.8µM,-
Cc1cc(C(=O)NNc2ccc(C)c(C)c2)no1,-,-,-,50µM,-
O=C1C=CC(O)C2(CO)OC12 (stereo not drawn),.,28µM,.,.,?
COc1ccc(CN2C[C@H](Sc3nc4ccccc4[nH]3)C[C@H]2C(=O)N(C)C)c2ccccc12,.,-,.,.,.
Cc1cc(-c2cc(-c3ccc(Cl)cc3)nc(N)c2C#N)co1,-,-,-,3.2µM,-
CC(=O)Nc1ccc(S(=O)(=O)/N=C2\C(=O)c3ccccc3C([O-])=C2n2cc[n+](-c3ccccn3)c2)cc1,-,-,-,7.08µM,-
Cc1ccc2c(n1)sc1c(=O)n(-c3cccc(C(F)(F)F)c3)nnc12,-,-,.,-,.
O=C(/C=C/c1cccc([N+](=O)[O-])c1)Nc1cccc(NC(=O)c2ccco2)c1,?,-,3.2µM,-,-
COc1ccc(NC(=O)c2ccc(-c3ccc([N+](=O)[O-])cc3)o2)cc1,-,-,-,?,-
CC(=O)c1ccccc1-c1csc2ncnc(Sc3nnnn3C)c12,-,-,-,-,.
CCOC(=O)c1ccc(NC(=O)CCc2nc(-c3ccccc3)no2)cc1,?,20µM,-,-,-
O=C(CSc1nnc(-c2ccccc2)n1Cc1ccco1)Nc1ccc2c(c1)OCCO2,-,-,-,35µM,-
Clc1cccc(-c2ccc3ncnc(NCc4cccs4)c3c2)c1,?,?,-,-,.
CCOc1ccc(CN2CCN(C3CCSCC3)CC2CCO)cc1 (stereo not drawn),-,-,-,?,-
NCCCC[C@@H](N)C(=O)O,.,-,.,.,.
SMILES,AmpC detergent,FMDV antiviral,AmpC inh no detg,Sm TGR block,AMA1 RON2 block
COc1ccc(C(=O)/C=C/C(=O)N(Cc2ccccc2OC)C(C(=O)NC2CCCCC2)c2ccncc2)c(O)c1 (stereo not drawn),-,-,-,-,-
Cc1ccc(C2=Nc3ccccc3NC(C)(c3ccc(C)o3)C2)o1 (stereo not drawn),-,-,-,35µM,-
CC(C)c1cc(C(=O)NNC(=S)NC2CCCCC2)cs1,-,-,14.1µM,-,-
COc1cccc(Cc2nc3ccccc3nc2SCC(=O)Nc2ccccc2F)c1,-,-,.,-,.
COc1cccc(C2CC(=O)N3CN(C4CCCCC4)CSC3=C2C#N)c1 (stereo not drawn),-,-,.,2.5µM,.
CCOc1ccc(N/C(=C(/C(Cl)=C(Cl)Cl)[N+](=O)[O-])n2cncn2)cc1,?,.,-,11µM,.
CCC(=O)N1CCc2cc(Br)cc(S(=O)(=O)N3CCCC(C(=O)NCc4ccc(C)cc4)C3)c21 (stereo not drawn),-,-,.,-,.
COc1ccc2ccccc2c1/C=N\NC(=O)c1ccc(C)s1,-,-,11.2µM,-,-
N#CC1=C2SCN(c3ccc(F)cc3)CN2C(=O)CC1c1cccc(F)c1 (stereo not drawn),-,-,-,?,-
